Some test systems named below: T-47D breast; BT-549 breast; MDA-MB-435 melanoma; SW-620 colon; MCF7 breast; HCT-116 colon; HCC-2998 colon; KM12 colon.
Assay in all cases: NCI-60 one-dose screen, 48 h (100 = growth as untreated, 0 = no growth, -100 = all killed)
What all share (conditions): 10 µM unless noted

About 83,000 compounds went through this panel and 20% of them were active in at least one assay; those are over-represented in the sample as a whole.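 Each cell line was grown in a 96-well plate and treated with one concentration of compound for 48 hours. Values below 10 were considered active.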 A number with no mark means an inactive call. Activity calls are given as the source filed them.

`CCn1cc(C(=O)O)c(=O)c2cc(F)c(N3CCN(CC(=O)Nc4ccc(S(=O)(=O)Nc5nccc(C)n5)cc4)C(C)C3)c(F)c21` (stereo not given): the growth with T-47D breast was 98.9%; in the test on BT-549 breast, 132%; in the test with MDA-MB-435 melanoma, 103%; with SW-620 colon, 96.6%; with MCF7 breast it was 96.7%; in the test on HCT-116 colon, 104%. For the same compound, the growth in the test with HCC-2998 colon is 115%; in the test on KM12 colon, 100%.

On to `Fc1ccc(CNc2c3ccccc3nc3ccccc23)c(F)c1`, for which the growth in the test with T-47D breast was 47.4%; in the test on BT-549 breast, 82.8%; in the test on MDA-MB-435 melanoma, 66.5%; in the test on SW-620 colon, 29.8%; in the test on MCF7 breast, 10.2%; in the test with HCT-116 colon, 14.2%. In addition, the growth in the test on HCC-2998 colon is 41.3%; with KM12 colon it was 60%.

With `Cc1cc(C(=O)O)c(C)n1-c1cccc(C(=O)O)c1`, the growth in the test on T-47D breast is 84.1%; in the test on BT-549 breast it was 83.3%; with MDA-MB-435 melanoma, 100%; in the test on SW-620 colon, 44.6%; with MCF7 breast, 61.2%; in the test with HCT-116 colon, 35.3%. In addition, the growth in the test with HCC-2998 colon was 101%; with KM12 colon, 97.8%.

For the compound `CCc1ccccc1-n1c(-c2ccc(OC)cc2)cc(-c2ccc(OC)cc2)c(C#N)c1=O`, the growth in the test on T-47D breast is 90.6%; in the test on BT-549 breast, 101%; in the test with MDA-MB-435 melanoma, 104%; with SW-620 colon, 93.9%; in the test with MCF7 breast, 93%; with HCT-116 colon it was 51.1%. Further, the figures for the growth with HCC-2998 colon and with KM12 colon were 97.1% and 92.5%, respectively.

As for `COC(=O)[C@@H](CCCCNC(=O)[C@]12CCC(C)(C)C[C@@H]1C1=CC[C@@H]3[C@@]4(C)C/C(=C/c5ccco5)C(=O)C(C)(C)[C@@H]4CC[C@@]3(C)[C@]1(C)CC2)NC(=O)[C@]12CCC(C)(C)C[C@@H]1C1=CC[C@@H]3[C@@]4(C)C/C(=C/c5ccco5)C(=O)C(C)(C)[C@@H]4CC[C@@]3(C)[C@]1(C)CC2`, the growth in the test on T-47D breast was 94.7%; with BT-549 breast it was 106%; in the test with MDA-MB-435 melanoma, 93.9%; in the test on SW-620 colon it was 112%; with MCF7 breast, 104%; in the test on HCT-116 colon, 100%. The growth in the test with HCC-2998 colon and in the test on KM12 colon was 103% throughout.

For `Cc1cc(N2CCCCC2)cc(C)c1-c1csc(NC(=O)c2ccncc2)n1`, the growth was 34.3% with T-47D breast; 57.6% in the test with BT-549 breast; 37.1% in the test on MDA-MB-435 melanoma; 69.9% in the test with SW-620 colon; 32.6% in the test with MCF7 breast; 20.7% with HCT-116 colon. Also, the figures for the growth in the test on HCC-2998 colon and in the test with KM12 colon were 97.4% and 64.5%, respectively.

Regarding `CCOC(=O)c1c2c(n3cccc(F)c13)C(=O)c1ncccc1C2=O`, the growth in the test with T-47D breast is 54.5%; in the test with BT-549 breast it was 21.7%; in the test on MDA-MB-435 melanoma it was 13.1%; with SW-620 colon it was -7.69% (active); in the test with MCF7 breast, -23.1% (active); with HCT-116 colon, -10.7% (active). Also, the growth is 25% in the test on HCC-2998 colon and 19% in the test with KM12 colon.

Turning to `CC(=O)Oc1ccc(N2C(=O)C(Cl)=C(Nc3cccc(C(F)(F)F)c3)C2=O)cc1`, the growth in the test with T-47D breast is 86.6%; with BT-549 breast, 85.8%; in the test on MDA-MB-435 melanoma, 97.5%; in the test on SW-620 colon, 99.1%; in the test on MCF7 breast, 92.8%; in the test on HCT-116 colon it was 91%. Besides, the results for the growth in the test with HCC-2998 colon and in the test on KM12 colon were 104% and 96.3%, respectively.

With `N#CC1=C(N)Oc2c(c(=O)[nH]c3ccc(Cl)cc23)C12C(=O)c1ccccc1C2=O`, the growth in the test with T-47D breast was 98.2%; with BT-549 breast, 89%; with MDA-MB-435 melanoma it was 92.6%; in the test with SW-620 colon, 86.5%; with MCF7 breast, 96.4%; in the test with HCT-116 colon it was 95.7%. The growth was 109% in the test on HCC-2998 colon and 90.7% in the test on KM12 colon.

In the case of `Cc1cc(C(=O)Nc2ncc(Cc3cccc(C(F)(F)F)c3)s2)c2ccccc2n1`, the growth is 12.1% in the test on T-47D breast; 34.7% with BT-549 breast; -27.3% (active) with MDA-MB-435 melanoma; 17.3% with SW-620 colon; 10.2% with MCF7 breast; 18% in the test on HCT-116 colon. Further, the growth with HCC-2998 colon is 25.6%; with KM12 colon it was 15.5%.

`O=C(/C=C/c1cccc(Cl)c1)c1ccc(Nc2nc(Nc3ccc(F)cc3)nc(Nc3ccc(Cl)cc3)n2)cc1`: the growth with T-47D breast was 113%; with BT-549 breast it was 172%; in the test with MDA-MB-435 melanoma it was 117%; in the test with SW-620 colon it was 104%; in the test on MCF7 breast it was 230%; with HCT-116 colon it was 82.3%. In addition, the results for the growth in the test on HCC-2998 colon and in the test with KM12 colon were 98.2% and 112%, respectively.

On to `O=C1/C=C/[C@@H](O)[C@@H]2C[C@@H](O)C[C@H]2/C=C/CCC[C@H](CCc2ccccc2)O1`, for which the growth with T-47D breast was 15.1%; in the test on BT-549 breast, 9.81% (active); in the test on MDA-MB-435 melanoma, 5.95% (active); with SW-620 colon it was -9.76% (active); in the test with MCF7 breast, -3.62% (active); with HCT-116 colon, -73.6% (active). Besides, the growth is 15.9% with HCC-2998 colon and -50.5% (active) in the test with KM12 colon.

As to `COc1c(B(O)O)cccc1-c1cc(C)c2c(ccc3[nH]ncc32)n1`, the growth with T-47D breast is 84.1%; in the test with BT-549 breast it was 23.1%; with MDA-MB-435 melanoma, 92%; in the test with SW-620 colon it was 63.5%; with MCF7 breast it was 71.8%; in the test with HCT-116 colon it was 41.7%. The growth in the test on HCC-2998 colon was 105%; in the test with KM12 colon, 83.1%.

For `O=C(c1ccncc1)N1N=C(c2ccc(Cl)cc2)C[C@H]1c1cn(-c2ccccc2)nc1-c1ccccc1`, the growth in the test with T-47D breast is 87.6%; in the test on BT-549 breast it was 92.5%; in the test on MDA-MB-435 melanoma it was 89.3%; in the test with SW-620 colon, 101%; with MCF7 breast, 74.8%; in the test with HCT-116 colon it was 73.5%. Besides, the growth with HCC-2998 colon is 92.2%; in the test with KM12 colon it was 86.1%.

Regarding `Nc1ncnc2c1C(c1ccccc1)c1ccc3ccccc3c1O2` (stereo not given), the growth was 55.7% in the test with T-47D breast; 73.3% in the test on BT-549 breast; 79.3% in the test with MDA-MB-435 melanoma; 94.9% with SW-620 colon; 67.4% with MCF7 breast; 85.3% in the test with HCT-116 colon. Besides, the values for the growth in the test with HCC-2998 colon and in the test with KM12 colon were 102% and 88.3%, respectively.
